Inconclusive results are not listed. Values without a mark were called inactive. Active and inactive are the calls of the source. Calls come from the whole dose curve; as a rule, active = well fitted inhibition curve with a large enough effect; inconclusive = small, poorly fitted or top-dose-only effect; inactive = flat fitted curve, though single readings scatter.
% is set by controls: 0 for no effect and ±100 for the full control effect; potency is the fitted concentration of half-maximal effect.

For the test, the system named is astro (control astrocytes). In words: Drug repurposing screens with cells derived from glioblastoma tumor samples (AID 1345199). Note: nearly all actives have a fitted effect of over 40% in size. Particulars: viability, ATP luminescence, 48 h; series mostly up to 45.9 µM; activity, negative = cell killing: at the top concentration. In short, it runs like this: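 Primary testing used CD133+ neurospheres from four GBM patients, seven concentrations, 48 h exposure and ATP-based viability; confirmation added three slower-growing patient lines.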
As to `COC(=O)C1=C(C#N)NC(C)=C(C(=O)OC(C)C)C1c1cccc([N+](=O)[O-])c1` (configuration not stated), the “activity, negative = cell killing” value was -15.7%.
For `CCCCC(=O)OCC(=O)[C@]1(O)Cc2c(O)c3c(c(O)c2[C@@H](O[C@H]2C[C@H](NC(=O)C(F)(F)F)[C@H](O)[C@H](C)O2)C1)C(=O)c1c(OC)cccc1C3=O`, the Potency was 2.24 µM (active).
On to `CC[C@@]1(O)C(=O)OCc2c1cc1n(c2=O)Cc2cc3c([N+](=O)[O-])cccc3nc2-1`, for which the Potency was 1.26 µM (active).
In the case of `CCCCCCCCCCCCCC[n+]1ccc(C)cc1`, the Potency is 3.16 µM (active).
As to `CO[C@H]1C[C@@H]2CC[C@@H](C)[C@@](O)(O2)C(=O)C(=O)N2CCCC[C@H]2C(=O)O[C@H]([C@H](C)C[C@@H]2CC[C@@H](OCCO)[C@H](OC)C2)CC(=O)[C@H](C)/C=C(\C)[C@@H](O)[C@@H](OC)C(=O)[C@H](C)C[C@H](C)/C=C/C=C/C=C/1C`, the Potency is 25.1 µM (active).
For `CO[C@H](C(=O)[C@@H](O)[C@@H](C)O)C1Cc2cc3cc(O[C@H]4C[C@@H](O[C@H]5C[C@@H](O)[C@H](O)[C@@H](C)O5)[C@@H](O)[C@@H](C)O4)c(C)c(O)c3c(O)c2C(=O)[C@H]1O[C@H]1C[C@@H](O[C@H]2C[C@@H](O[C@H]3C[C@](C)(O)[C@H](O)[C@@H](C)O3)[C@H](O)[C@@H](C)O2)[C@H](O)[C@@H](C)O1` (some centres not stated), the Potency was 0.112 µM (active).
On to `C#C[C@]1(O)CC[C@H]2[C@@H]3CCC4=CCCC[C@@H]4[C@H]3C(=C)C[C@@]21CC`, for which the Potency is 35.5 µM (active).

Values taken from PubChem BioAssay (NCATS).
